Source: PubChem (National Center for Advancing Translational Sciences (NCATS))
RORgamma inh = qHTS for inhibitors of ROR gamma transcriptional activity; Nuclear receptor ROR-gamma (Mus musculus), P51450; Drosophila S2 Gal4-RORgamma UAS-luciferase reporter, 20 h; Potency, µM (series often up to 53.6 µM), usual class: inhibitors; 5.4% of 310,000 active; also: nearly all actives have a fitted effect of over 60% in size
Target sequence (P51450 whole entry, looked up, the tested form may be a part): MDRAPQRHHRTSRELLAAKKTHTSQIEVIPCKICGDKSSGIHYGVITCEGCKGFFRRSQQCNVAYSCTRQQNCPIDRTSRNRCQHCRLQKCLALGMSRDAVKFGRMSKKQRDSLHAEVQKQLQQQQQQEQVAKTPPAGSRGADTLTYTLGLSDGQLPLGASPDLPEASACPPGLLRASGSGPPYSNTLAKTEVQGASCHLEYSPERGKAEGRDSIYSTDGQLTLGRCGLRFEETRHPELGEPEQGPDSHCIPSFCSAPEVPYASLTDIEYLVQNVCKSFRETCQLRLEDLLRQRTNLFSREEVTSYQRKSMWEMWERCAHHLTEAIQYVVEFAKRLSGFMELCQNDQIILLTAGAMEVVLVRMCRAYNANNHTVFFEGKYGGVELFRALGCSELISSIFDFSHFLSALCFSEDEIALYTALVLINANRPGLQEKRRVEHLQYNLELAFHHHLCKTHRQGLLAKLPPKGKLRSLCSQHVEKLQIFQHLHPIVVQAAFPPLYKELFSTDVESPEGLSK
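Luciferase reporter read in Schneider cells carrying Gal4-RORγ (mouse) and UAS-Photinus luciferase; cells given compound 1 h before 700 uM copper sulfate induction, then incubated 20 h at ambient temperature.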
ClpP mod = qHTS Assay for Activators of ClpP; 1.9% of 340,000 active; ATP-dependent Clp protease proteolytic subunit (Bacillus subtilis (strain 168)), P80244; purified B. subtilis ClpP, FRET peptide cleavage, 20 min; Potency, µM (doses to about 57.5 µM); active = well fitted falling curve with a large enough effect; inconclusive = small, poorly fitted or top-dose-only effect; inactive = no such curve, though single readings can be large or run the other way; also: the source files actives as falling curves though it sought activators and does not explain the sign; nearly all actives have a fitted effect of over 65% in size
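ClpP 10 microg/mL final, pH 8 Tris/KCl buffer with BSA, glycerol, Tween-20; compound pinned in; FRET-FV substrate; RT 20 min; Ex320/Em430; ΔFRET vs ADEP 5.8 microM, DMSO, no enzyme.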
Gal4-VP16 FLuc = VP16 counterscreen qHTS for inhibitors of ROR gamma transcriptional activity | Drosophila S2 Gal4-VP16 UAS-luciferase, luminescence, 20 h | Potency, µM (top dose mostly 53.6 µM), most hits filed as inhibitors | 3.5% of 310,000 active | AID 2546, 2010;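 also: Gal4-VP16 expression switched on by copper sulfate through the metallothionein promoter; nearly all actives have a fitted effect of over 50% in size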
Epigenetic reg = Quantitative High-Throughput Screen for Regulators of Epigenetic Control | murine LDR cells, GFP reporter derepression, 30 h | Potency, µM (doses to about 53.9 µM), actives largely listed as activators | 0.2% of 280,000 active; also: nearly all actives have a fitted effect of over 60% in size
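GFP-positive cell count by laser-scanning cytometry (objects 20–120 um) after 30 h, 37 C compound exposure of murine LDR cells; reporter is CMV-GFP integrated at a silenced locus, inducible by HDAC or DNMT inhibitors.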
PINK1 expr mod = A Quantitative High throughput Screen to Identify Chemical Modulators of PINK1 Expression. PINK1 immunofluorescence, high-content cytometry, 24 h. Potency, µM (doses to about 76.6 µM), most hits filed as activators. 0.2% of 410,000 active; active = well fitted activation curve with a large enough effect; inconclusive = small, poorly fitted or top-dose-only effect; cell line not stated here; also: nearly all actives have a fitted effect of over 65% in size
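Fluorescence from anti-PINK1 antibody, together with nuclear and cell stains, was scanned on a laser-scanning cytometer. Before staining, stable-line cells were incubated 24 hours with compounds at 5 concentrations; primary antibody 12 h at 10 degrees C.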
Sfp inh = qHTS Assay for Inhibitors of Bacillus subtilis Sfp phosphopantetheinyl transferase (PPTase); Biochemical Sfp PPTase activity, qHTS; 3.5% of 310,000 active; Potency, µM, actives largely listed as inhibitors; AID 1490, 2009;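 also: the enzyme is Sfp with the accession as filed and its product quenches rhodamine fluorescence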
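Buffer: 50 mM Hepes-Na pH 7.6, 10 mM MgCl2, 0.01% Nonidet P-40, 0.01% BSA. Enzyme 15 nM, pre-exposed to compound 15 min; substrates then added and fluorescence change tracked over 30 min.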
Of the large screens only hits and unclear results are named; the others gave an inactive call. Sampled rows, rich in hits. Any-hit rate of the full collection: about 8.1%. Unless noted, calls follow the shape of the dose curve; as a rule, active = well fitted curve in the direction sought with a large enough effect; inconclusive = small, poorly fitted or top-dose-only effect, or another doubt; inactive = no such curve, though single readings can be large; an effect the other way counts as inactive or inconclusive.

CCOc1cccc(OCC)c2c(C)[n+](CC3CCCO3)c(C)c1-2 (stereo unspecified)	Sfp inh 56µM
O=C(CCS(=O)NCc1ccccc1)NCc1ccccc1 (stereo unspecified)	Sfp inh 89µM (no result: ClpP mod, PINK1 expr mod)
C=CCN1C(=O)/C(=C/c2cccs2)C(=O)NC1=S	Gal4-VP16 FLuc inconclusive, Sfp inh 20µM
Cc1cc(NC(=O)CCl)nn1C	Gal4-VP16 FLuc inconclusive, Epigenetic reg inconclusive
C=Cn1ccnc1P(O)(=S)c1nc(C)c(CCOC(C)=O)s1 (stereo unspecified)	RORgamma inh 11µM, Gal4-VP16 FLuc inconclusive, Sfp inh inconclusive (no result: ClpP mod)
COc1cc(/C=C/[N+](=O)[O-])ccc1O	RORgamma inh 4.5µM, Gal4-VP16 FLuc 3.2µM, Sfp inh inconclusive
N#CSCSC#N	RORgamma inh 1.1µM, Gal4-VP16 FLuc 0.45µM (no result: ClpP mod, Epigenetic reg, PINK1 expr mod, Sfp inh)
COc1cc(OC)cc(C(=O)Nc2ccc(Br)cc2C(=O)c2ccccc2)c1	Sfp inh 35µM
COc1ccc(N2C(=O)/C(=C/C=C/c3ccccc3[N+](=O)[O-])C(=O)NC2=S)cc1	Sfp inh 35µM (no result: ClpP mod)
C=CCCC#N	none (no result: ClpP mod, Epigenetic reg, PINK1 expr mod, Sfp inh)
CC(=O)/C=C/c1ccccc1	none (no result: Epigenetic reg, Sfp inh)
C[C@@H]1CC([C@H](O)CC2CC(=O)NC(=O)C2)C(=O)[C@@H](C)C1 (stereo partly specified)	Epigenetic reg inconclusive (no result: RORgamma inh, ClpP mod, Gal4-VP16 FLuc, PINK1 expr mod)
O=C1NO[C@H]2[C@@H]1CN[C@@H]2C(=O)O	none (no result: ClpP mod, PINK1 expr mod)
C[C@@]12C(=O)OC(=O)[C@@]1(C)C1CCC2O1	RORgamma inh 14µM, Gal4-VP16 FLuc 5µM (no result: ClpP mod)
Cc1ccc(N=C=O)cc1N=C=O	RORgamma inh inconclusive (no result: ClpP mod, Epigenetic reg, PINK1 expr mod, Sfp inh)
C[C@@H]1O[C@@H](O[C@H]2CC[C@@H](O[C@H]3[C@H](O)C[C@H](c4ccc5c(c4O)C(=O)C4=C(C5=O)[C@@]5(O)C(=O)C[C@](C)(O[C@H]6CC[C@H](O[C@H]7C=CC(=O)[C@H](C)O7)[C@H](C)O6)C[C@@]5(O)C=C4)O[C@@H]3C)O[C@H]2C)C=CC1=O	RORgamma inh 0.5µM, Sfp inh 5µM (no result: ClpP mod, Epigenetic reg, PINK1 expr mod)
O=C(Oc1ccccc1)N1CCC2(CCN(Cc3nccs3)CC2)CC1	none (no result: ClpP mod, Epigenetic reg)
NC(=O)CI	none (no result: RORgamma inh, ClpP mod, Gal4-VP16 FLuc, PINK1 expr mod, Sfp inh)
COc1ccc(-n2c(/C=C/c3ccc(O)c(OC)c3)nc3ccccc3c2=O)cc1	none (no result: Epigenetic reg)
CCOC(=O)C1=C(NC(=S)NC(=O)c2ccccc2)c2ccccc2CC12CCCC2	RORgamma inh 3.2µM, Gal4-VP16 FLuc 4.5µM (no result: ClpP mod)
CN(C)c1ccc(C(=O)N/N=C/C23CC[C@@H](O)CC2(O)CC[C@@H]2[C@@H]3CCC3(C)C(C4=CC(=O)OC4)CCC23O)cc1 (stereo partly specified)	none
C[C@]12O[C@H](C[C@]1(O)CO)n1c3ccccc3c3c4c(c5c6ccccc6n2c5c31)CNC4=O	RORgamma inh inconclusive, Gal4-VP16 FLuc 5.6µM (no result: ClpP mod, Epigenetic reg, PINK1 expr mod)
COC1=C[C@H]2[C@H]3Cc4ccc(OC)c(O)c4[C@@]2(CCN3C)CC1=O	none (no result: ClpP mod, PINK1 expr mod)
Cc1ccc(NC(=S)NCC2CCCO2)cc1 (stereo unspecified)	RORgamma inh inconclusive, Gal4-VP16 FLuc inconclusive
NNC(N)=S	RORgamma inh 14µM (no result: ClpP mod, Epigenetic reg, PINK1 expr mod, Sfp inh)
Cc1ccc(NC(=O)COC(=O)/C=C/c2ccco2)cc1S(=O)(=O)N(C)C	Gal4-VP16 FLuc inconclusive, Sfp inh 45µM
N[C@H](CP(=O)(O)O)C(=O)O	none (no result: ClpP mod, PINK1 expr mod)
C[C@@]12CC(c3ccoc3)OC(=O)C1CC[C@@]1(C)C2C2C=C[C@@]1(O)C(=O)O2 (stereo partly specified)	none (no result: ClpP mod)
CC(=O)[O][Hg][c]1ccccc1	RORgamma inh 1.1µM, Sfp inh 0.18µM (no result: ClpP mod, PINK1 expr mod)
O=C(CNC(=O)OCc1ccccc1)NCC(=O)Nc1ccc(Br)cc1C(=O)c1ccccc1	ClpP mod 25µM
CCN(CC)C(=O)c1c(C)[nH]c(=S)c(C#N)c1-c1ccco1	RORgamma inh inconclusive, Sfp inh 1µM (no result: ClpP mod)
Nc1ccc2c3c(cccc13)CC2	ClpP mod 14µM, Epigenetic reg inconclusive
Cn1ccc(NC(=O)CCl)n1	RORgamma inh 5µM, Gal4-VP16 FLuc 4.5µM (no result: ClpP mod)
CN[C@@H]1C[C@@]2(C)O[C@@H]([C@@H]1OC)n1c3ccccc3c3c4c(c5c6ccccc6n2c5c31)C(=O)NC4	none (no result: RORgamma inh, ClpP mod, Gal4-VP16 FLuc, PINK1 expr mod)
Cc1cc(-c2n[nH]c(=S)n2CC(C)C)cs1	RORgamma inh 5µM, Gal4-VP16 FLuc inconclusive
CC12CC[C@H]3[C@@H](CCC4(O)C[C@H](O)CCC34/C=N/NC(=O)c3ccc(O)cc3)C1(O)CCC2C1=CC(=O)OC1 (stereo partly specified)	RORgamma inh 8.9µM, Gal4-VP16 FLuc 10µM
